Records with an inconclusive call do not appear. A number with no mark means an inactive call. Calls come from the whole dose curve; as a rule, active = well fitted curve in the direction sought with a large enough effect; inconclusive = small, poorly fitted or top-dose-only effect, or another doubt; inactive = no such curve, though single readings can be large; an effect the other way counts as inactive or inconclusive.
% is set by controls: 0 for no effect and ±100 for the full control effect.

M-phase phosphoprotein 8 (Homo sapiens), sequence (Q99549 whole entry, looked up): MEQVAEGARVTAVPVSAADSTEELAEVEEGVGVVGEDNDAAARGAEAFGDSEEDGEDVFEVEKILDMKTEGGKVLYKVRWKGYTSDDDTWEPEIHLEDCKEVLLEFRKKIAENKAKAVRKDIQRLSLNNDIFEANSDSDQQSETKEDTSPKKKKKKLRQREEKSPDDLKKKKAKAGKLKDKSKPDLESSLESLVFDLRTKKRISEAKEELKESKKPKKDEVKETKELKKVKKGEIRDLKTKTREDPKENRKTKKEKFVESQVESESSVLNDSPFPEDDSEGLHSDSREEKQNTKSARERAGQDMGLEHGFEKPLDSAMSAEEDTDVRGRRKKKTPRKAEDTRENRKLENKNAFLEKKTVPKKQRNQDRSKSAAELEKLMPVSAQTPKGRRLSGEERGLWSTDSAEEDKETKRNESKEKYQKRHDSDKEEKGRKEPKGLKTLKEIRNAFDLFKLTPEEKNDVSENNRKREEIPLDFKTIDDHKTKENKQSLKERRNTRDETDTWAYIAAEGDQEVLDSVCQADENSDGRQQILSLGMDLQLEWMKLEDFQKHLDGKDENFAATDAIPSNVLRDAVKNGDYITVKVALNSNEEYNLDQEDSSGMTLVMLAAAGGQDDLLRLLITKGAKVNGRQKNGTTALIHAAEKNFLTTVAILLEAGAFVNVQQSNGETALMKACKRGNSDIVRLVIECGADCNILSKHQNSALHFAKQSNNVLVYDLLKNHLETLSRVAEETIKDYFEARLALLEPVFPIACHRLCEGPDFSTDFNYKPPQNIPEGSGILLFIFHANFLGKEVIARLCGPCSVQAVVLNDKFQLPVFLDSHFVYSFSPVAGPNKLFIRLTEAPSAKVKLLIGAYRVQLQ
ATP-dependent 6-phosphofructokinase (Trypanosoma brucei brucei), sequence (O15648 whole entry, looked up): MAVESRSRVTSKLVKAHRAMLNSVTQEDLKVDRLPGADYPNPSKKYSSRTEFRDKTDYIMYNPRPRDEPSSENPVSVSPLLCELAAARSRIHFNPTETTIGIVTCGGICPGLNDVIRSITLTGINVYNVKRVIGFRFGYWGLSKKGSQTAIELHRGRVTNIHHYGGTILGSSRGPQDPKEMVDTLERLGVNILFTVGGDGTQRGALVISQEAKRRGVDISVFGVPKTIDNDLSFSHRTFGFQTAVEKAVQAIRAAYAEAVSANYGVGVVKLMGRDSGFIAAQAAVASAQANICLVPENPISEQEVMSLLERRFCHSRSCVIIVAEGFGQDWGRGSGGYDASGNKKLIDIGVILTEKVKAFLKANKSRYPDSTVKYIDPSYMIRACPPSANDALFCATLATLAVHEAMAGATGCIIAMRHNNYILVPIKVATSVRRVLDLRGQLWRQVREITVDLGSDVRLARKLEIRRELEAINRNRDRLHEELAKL

The target in one assay is M-phase phosphoprotein 8 (Homo sapiens) (UniProt Q99549). The assay is described as follows: qHTS Validation Assay for Inhibitors for MPP8 Chromodomain Interactions with Methylated Histone Tails (AID 488949). Note: top concentration of the series differs between compounds; nearly all actives have a fitted effect of over 55% in size. Particulars: AlphaScreen MPP8 binding to H3K9me3 peptide; series mostly up to 57.1 µM; activity change, negative = inhibition: at the top concentration. The gist of the method:
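MPP8 (50 nM) was pre-bound to 50 nM biotinylated H3(1-18)K9me3 peptide in PBS pH 7.4 with 0.01% Tween-20. Compounds were then added for 30 min at room temperature, and complex disruption was read by AlphaScreen with streptavidin donor and nickel-chelate acceptor beads.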
Consider `C=CCc1cccc(C=NNC(=O)CN2CCN(Cc3ccccc3)CC2)c1O`, for which the “activity change, negative = inhibition” value is 15.9%.

`CCNC(=O)[C@H]1O[C@@H](n2cnc3c(N)nc(NCCc4ccc(CCC(=O)O)cc4)nc32)[C@H](O)[C@H]1O`: the “activity change, negative = inhibition” value was 32.4% [at 114 µM]. For `C[C@H]1O[C@@H](n2cc(F)c(=O)[nH]c2=O)[C@H](O)[C@H]1O`, the “activity change, negative = inhibition” value was -6.59%.

Another assay concerns the target ATP-dependent 6-phosphofructokinase (Trypanosoma brucei brucei) (UniProt O15648). The assay is described as follows: qHTS Assay to Find Inhibitors of T. brucei phosphofructokinase: hit validation (AID 492961).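 Note: luminescence reports ADP formed as PFK phosphorylates fructose-6-phosphate with ATP.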 The settings on record: T. brucei PFK, ADP-Glo luminescence; series mostly up to 51.4 µM; activity change, negative = inhibition: at the top concentration. In short, it runs like this:
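Reaction: 0.1 M triethanolamine pH 8.0, 5 mM MgCl2, F6P 0.5 mM, ATP 0.1 mM, PFK 1.25 nM, 45 min RT. Read-out: ADP-Glo luminescence. Analysis: concentration-response fits, classed by r2 and efficacy.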
Consider `CS(=O)(=O)c1ccc(C2=C(c3ccccc3)C(=O)OC2)cc1`, for which the “activity change, negative = inhibition” value is 4%. On the same count and under the same terms, to `N#CC(c1ccc(Cl)cc1)c1c(Cl)cc(-n2ncc(=O)[nH]c2=O)cc1Cl` (configuration not stated) belongs 0%; to `CN1CCN2c3ncccc3Cc3ccccc3C2C1` (configuration not stated), -6.51%; to `COc1ccnc(CS(=O)c2nc3ccc(OC(F)F)cc3[nH]2)c1OC` (configuration not stated), -18.3%. Still for that read-out and setting: with `NCC1CCC(C(=O)O)CC1` (configuration not stated) the figure was 6.55% [at 24.3 µM]; with `CN1CC(=O)N2C(Cc3c([nH]c4ccccc34)[C@H]2c2ccc3c(c2)OCO3)C1=O` (some centres not stated), -8.89%.

In the case of `NS(=O)(=O)c1cc(Cl)c(Cl)c(S(N)(=O)=O)c1`, the “activity change, negative = inhibition” value was -2.48% [at 24.3 µM]. On the same count and under the same terms, to `N#Cc1c(N(CC(=O)O)CC(=O)O)sc(C(=O)O)c1CC(=O)O` belongs -8.15%; to `Clc1ccc(COC(Cn2ccnc2)c2ccc(Cl)cc2Cl)c(Cl)c1` (configuration not stated), -6.9% [at 24.3 µM]. The same measure, in the same setting: with `O=C1C(CCC(O)c2ccc(F)cc2)C(c2ccc(O)cc2)N1c1ccc(F)cc1` (configuration not stated) the figure was -0.787%; with `COc1c(C)c2c(c(O)c1CC=C(C)CCC(=O)OCCN1CCOCC1)C(=O)OC2`, -7.03%; with `COc1cc2c(cc1OC)CC(=O)N(CCCN(C)C[C@H]1Cc3cc(OC)c(OC)cc31)CC2`, 3.9%. The same measure, in the same setting: with `O=C(O)c1nc(=O)[nH]c(=O)[nH]1` the figure was -10.1%. Take `CC(C)CN(C[C@@H](O)[C@H](Cc1ccccc1)NC(=O)O[C@H]1CO[C@H]2OCC[C@H]21)S(=O)(=O)c1ccc(N)cc1`: the “activity change, negative = inhibition” value was -2.67%.
